This is an account of results in PubChem BioAssay (Tox21).

The structures appear in SMILES notation. The source made the active and inactive calls. Calls follow the shape of the dose curve; as a rule, active = well fitted curve in the direction sought with a large enough effect in the repeat runs; inconclusive = weak or mixed curves; inactive = flat fitted curve, though single readings scatter.

The nature of this assay: qHTS assay to test for compound auto fluorescence at 590 nm (red) in HepG2 cells (AID 720674). Particulars: HepG2 autofluorescence, red 540/590 nm, 1 h; series mostly up to 91.3 µM. From the text:
U.S. Tox21 Program National Center for Advancing Translational Sciences [NCATS] NIH Chemical Genomics Center [NCGC] U.S. Environmental Protection Agency [EPA] National Institutes of Environmental Health Sciences [NIEHS] National Toxicology Program [NTP] U.S. Food and Drug Administration [FDA] Tox21 Assay Overview: Compound auto fluorescence often interferes with screening of the compound library against various biological targets and signaling pathways. Some of these compounds may have fluorophoric properties. Such properties may interfere with the assay outputs resulting in false positives and/or negatives. To decrease such complications and ensure the compound activities are relevant in terms of biological response, the Tox21 10K compound library was screened for auto fluorescence. From the fluorophores used as reporter signals in our screening assays, the auto fluorescence equivalencies of compounds against three fluorophores have been evaluated: Triamterene, Fluorescein and Rose Bengal sodium for blue, green and red fluorescence, respectively. The fluorescence intensities were measured using Excitation/Emission wavelengths at 405/460nm, 485/535nm and 540/590nm for blue, green and red labels, respectively. This assay includes the red fluorescence data.
Tox21 Assay Protocol Summary: 2,000 HepG2 cells in 5 uL of culture medium (MEM containing 10% FBS) per well were dispensed into black wall/clear bottom 1536-well plates using a Multidrop Combi Dispenser (ThermoFisher Scientific, Waltham, MA). The assay plates were incubated overnight at 37 C to allow cell attachment to the well bottom, followed by the transfer of 23 nL compound or DMSO vehicle by a pintool work station (Kalypsys , San Diego, CA). After the assay plates were incubated for 1 hr at 37 C and 5% CO2, fluorescence intensities in the assay plates were measured by an Envision (PerkinElmer, Shelton, CT) plate reader using three labels for measuring blue, green and red fluorescence at […] 460, 535 and 590 nm respectively.
For the molecule `Nc1c(Cl)cc([N+](=O)[O-])cc1Cl`, the outcome was inactive.
With `O=[N+]([O-])c1ccc(O)c([N+](=O)[O-])c1` the entry was “inactive”; with `CN(C)c1ccc(C(=O)c2ccc(N(C)C)cc2)cc1`, “inactive”; with `CC(C)Oc1cc(-n2nc(C(C)(C)C)oc2=O)c(Cl)cc1Cl`, “inactive”.
With `O=S(=O)(Oc1ccc(Cl)cc1)c1ccc(Cl)cc1` the entry was “inactive”; with `CCN(CC)C(=O)SCc1ccc(Cl)cc1`, “inactive”.
To `S=C1NCCN1` belongs “inactive”; to `CCCCOCCOP(=O)(OCCOCCCC)OCCOCCCC`, “inactive”.
On to `CCC(C)c1ccc(O)cc1` (stereo not given), for which the outcome was inactive.
Regarding `O=Cc1ccco1`, the molecule was classed as inactive.
To `CC(C)=CC1C(C(=O)OCc2coc(Cc3ccccc3)c2)C1(C)C` (stereo not given) belongs “inactive”; to `CCOc1cc(C=O)ccc1O`, “inactive”; to `c1ccc(-c2cccc(-c3ccccc3)c2)cc1`, “inactive”.
To `C=CCN(CC=C)C(=O)C(Cl)Cl` belongs “inactive”.
With `O=C(O)C(F)(F)C(F)(F)C(F)(F)C(F)(F)C(F)(F)C(F)(F)C(F)(F)F` the entry was “inactive”; with `CCCCC(CC)COC(=O)c1ccc(C(=O)OCC(CC)CCCC)c(C(=O)OCC(CC)CCCC)c1` (stereo not given), “inactive”.
Regarding `O=C1C=CC(=O)C=C1`, the outcome was inactive.
For `CCOC(=O)C(C)OC(=O)c1cc(Oc2ccc(C(F)(F)F)cc2Cl)ccc1[N+](=O)[O-]` (stereo not given), the call was inactive.
To `C#C[C@]1(O)CC[C@H]2[C@@H]3CCC4=CC(=O)CC[C@]4(C)[C@H]3CC[C@@]21C` belongs “inactive”; to `Oc1cc(Cl)ccc1Cl`, “inactive”; to `CC(C)(OOC(C)(C)c1ccccc1)c1ccccc1`, “inactive”.
To `Oc1cc(Cl)ccc1Oc1ccc(Cl)cc1Cl` belongs “inactive”; to `CCCCNC(=O)n1c(NC(=O)OC)nc2ccccc21`, “inactive”.
To `CC(C)c1ccc(CO)cc1` belongs “inactive”; to `CC(C)(C)c1ccccc1O`, “inactive”; to `Nc1ccc(Cl)c(Cl)c1`, “inactive”.
On to `Cc1ccc(N)c(N)c1`, for which the molecule was called inactive.
With `CCCCCCCCC(=O)NCc1ccc(O)c(OC)c1` the entry was “inactive”.
`Cc1c(COC(=O)[C@@H]2[C@H](/C=C(\Cl)C(F)(F)F)C2(C)C)cccc1-c1ccccc1`: the call was inactive.
As to `C#CCOS(=O)OC1CCCCC1Oc1ccc(C(C)(C)C)cc1` (stereo not given), the molecule was classed as inactive.
To `Nn1cnnc1` belongs “inactive”; to `CCOc1cc(Oc2ccc(C(F)(F)F)cc2Cl)ccc1[N+](=O)[O-]`, “inactive”.
To `c1cc(OCC2CO2)ccc1Cc1ccc(OCC2CO2)cc1` (stereo not given) belongs “inactive”.
With `CC(C)C(=O)OCC(C)(C)C(OC(=O)C(C)C)C(C)C` (stereo not given) the entry was “inactive”; with `NCc1cccnc1`, “inactive”.
On to `N[C@@H](Cc1ccc(N(CCCl)CCCl)cc1)C(=O)O`, for which the call was inactive.
As for `Nc1cccnc1`, the molecule was called inactive.
With `CCN(CC)N=O` the entry was “inactive”; with `CCc1cccc(CC)c1N(COC)C(=O)CCl`, “inactive”; with `CCCCN(CC)c1c([N+](=O)[O-])cc(C(F)(F)F)cc1[N+](=O)[O-]`, “inactive”.
